Reference: the supplement of paper PMC10849652
Targets with a hit are over-represented here; the source holds about 7,900 in all. About 0.6% of all pairs of compound and target were hits.

Key:
Assay in all cases: log2 fold change, soluble protein after heating vs DMSO (PISA); higher = thermal stabilisation; K562 cells, 10 uM, 30 min; active = over 0.2 and 3.5 SD of the protein, either way, in both replicates (recomputed)
[1] = compound: C1CCN(C1)C(=O)NC2=CC=CC(=C2)NC3=NC=C(C(=N3)NCCC4=CN=CN4)Br
Procedure, shortened: (§1)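 For each measurement, 10 μM compound was applied for 30 min to K562 cells at 2×10^6 cells/mL. Aliquots were heated for 3 min across 48°C-58°C, pooled, and extracted in PBS with 0.5% NP-40 at 4°C; the supernatant after 21,000xg for 90 min was soluble protein. This was quantified by TMTpro 16plex LC-MS/MS with channel sums equalised, and thermal stability was reported relative to control samples from duplicates, on a log2 fold-change scale.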

[2] = compound: C1CN(CCC1(CC2=CC=C(C=C2)Cl)N)C3=NC=NC4=C3C=CN4
Procedure, shortened: as §1

[3] = compound: CC1=C(C2=C(C=C1)C(=O)C3=CC=CC=C3N2CCCN)C
Procedure, shortened: as §1

[4] = compound: C/C(=N\NC(=O)C1=CC(=CC=C1)S(=O)(=O)N2CCOCC2)/C3=C(C=CC(=C3)Cl)O
Procedure, shortened: as §1

[5] = compound: C1=CC2=C(C=CC(=C2)/C=C\3/C(=O)NC(=NCC4=CC=CS4)S3)N=C1
Procedure, shortened: as §1

[6] = compound: C1=CC=C(C=C1)C2=NC(=C(N2)C3=CC=NC=C3)C4=CC(=C(C=C4)Cl)O
Procedure, shortened: as §1

[7] = compound: C1=CC=C2C(=C1)C3=NNC4=CC=CC(=C43)C2=O
Procedure, shortened: as §1

IRAK-1-4 Inhibitor I = compound: C1COCCN1CCN2C3=CC=CC=C3N=C2NC(=O)C4=CC(=CC=C4)[N+](=O)[O-] [IRAK-1-4 Inhibitor I]
Procedure, shortened: as §1

[8] = compound: CC(=O)c1cnc2ccc(-c3cc(Cl)c(O)c(Cl)c3)nc2c1N[C@H]1CC[C@H](CN(C)C)CC1
Procedure, shortened: as §1

ralimetinib = compound: CC(C)(C)Cn1c(N)nc2ccc(-c3[nH]c(C(C)(C)C)nc3-c3ccc(F)cc3)nc21 [ralimetinib]
Procedure, shortened: as §1

[9] = compound: CC(C)C[C@@H](C=O)NC(=O)[C@H](CC(C)C)NC(=O)[C@H](CC(C)C)NC(=O)OCc1ccccc1
Procedure, shortened: as §1

pinometostat = compound: CC(C)N(C[C@H]1O[C@@H](n2cnc3c(N)ncnc32)[C@H](O)[C@@H]1O)[C@H]1C[C@@H](CCc2nc3cc(C(C)(C)C)ccc3[nH]2)C1 [pinometostat]
Procedure, shortened: as §1

[10] = compound: C1=CC2=NC=CN=C2C=C1/C=C/3\C(=O)NC(=O)S3
Procedure, shortened: as §1

ibrutinib = compound: C=CC(=O)N1CCC[C@@H](n2nc(-c3ccc(Oc4ccccc4)cc3)c3c(N)ncnc32)C1 [ibrutinib]
Procedure, shortened: as §1

erlotinib = compound: C#Cc1cccc(Nc2ncnc3cc(OCCOC)c(OCCOC)cc23)c1 [erlotinib]
Procedure, shortened: as §1

[11] = compound: C1=CC(=CC=C1C2=NC3=C(N2)C=C(C=C3)C(=O)N)OC4=CC=C(C=C4)Cl
Procedure, shortened: as §1

[12] = compound: CC(C)C1=C2N=C(C=C(N2N=C1)NCC3=CC=CC=C3)NCCCCCCN
Procedure, shortened: as §1

[13] = compound: C1=CC(=C(C=C1Cl)C2=NC3=NC=CN=C3C(=N2)NC4=CC=NC=C4)F
Procedure, shortened: as §1

[14] = compound: CC(C)(O)CC(=O)NCCn1ccc2ncnc(Nc3ccc(Oc4cccc(C(F)(F)F)c4)c(Cl)c3)c21
Procedure, shortened: as §1

[15] = compound: CC1=C(C(CC(=O)N1)C2=CC=C(C=C2)C(F)(F)F)C(=O)NC3=C(C=C4C(=C3)C=NN4)F
Procedure, shortened: as §1

Measured: log2 fold change

LMNA isoform 2 (UniProt P02545)
inactive: [1] -0.022 | [2] 0.146 | [3] -0.128

MAP2K5 (UniProt Q13163)
UniProt Q13163, sequence (Q13163 whole entry, looked up): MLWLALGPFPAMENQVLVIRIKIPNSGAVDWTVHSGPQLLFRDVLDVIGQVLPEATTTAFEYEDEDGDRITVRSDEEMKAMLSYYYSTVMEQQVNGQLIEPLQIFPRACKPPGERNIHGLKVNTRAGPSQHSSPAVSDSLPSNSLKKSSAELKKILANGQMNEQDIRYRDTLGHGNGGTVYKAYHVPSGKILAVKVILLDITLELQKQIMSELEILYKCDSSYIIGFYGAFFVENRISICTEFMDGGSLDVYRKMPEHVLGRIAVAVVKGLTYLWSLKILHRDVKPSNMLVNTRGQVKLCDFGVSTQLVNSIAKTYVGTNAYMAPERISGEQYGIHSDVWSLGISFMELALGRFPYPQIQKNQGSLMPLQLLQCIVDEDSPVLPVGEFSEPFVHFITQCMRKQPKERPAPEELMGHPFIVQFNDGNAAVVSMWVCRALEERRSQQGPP
active: [8] -1.19
inactive: [4] 0.021 | [5] 0.277 | [6] 0.145 | [7] -0.036 | IRAK-1-4 Inhibitor I 0.063 | ralimetinib 0.066 | [9] -0.238 | pinometostat -0.051

IPP (UniProt Q9Y573)
inactive: [4] 0.091 | [5] 0.083 | [10] -0.17 | [7] 0.139 | ibrutinib 0.041 | [8] -0.084

KIF21A (UniProt H0YI78)
inactive: erlotinib 0.077 | [11] -0.137 | [6] 0.1 | ralimetinib 0.366 | [12] -0.158 | [9] 0.012

LSR (UniProt M0QZL9)
inactive: [13] 0.029 | [14] 0.057

MARCHF3 (UniProt Q86UD3)
inactive: [13] -0.188 | [10] -0.073 | ibrutinib 0.073 | [14] -0.133 | [15] -0.058

LAPTM4B (UniProt Q86VI4)
UniProt Q86VI4, sequence (Q86VI4 whole entry, looked up): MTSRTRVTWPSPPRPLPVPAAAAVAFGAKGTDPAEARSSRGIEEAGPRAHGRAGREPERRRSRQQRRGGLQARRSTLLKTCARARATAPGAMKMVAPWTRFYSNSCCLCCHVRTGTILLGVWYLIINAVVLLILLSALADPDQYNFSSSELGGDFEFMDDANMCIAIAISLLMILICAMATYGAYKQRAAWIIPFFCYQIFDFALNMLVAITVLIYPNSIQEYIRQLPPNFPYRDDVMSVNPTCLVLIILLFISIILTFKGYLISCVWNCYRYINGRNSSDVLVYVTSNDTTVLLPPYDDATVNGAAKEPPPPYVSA
inactive: erlotinib -0.074 | [11] -0.054 | [10] 0.093 | ibrutinib 0.019 | [12] 0.141

MAPK7 (UniProt Q13164)
UniProt Q13164, sequence (Q13164 whole entry, looked up): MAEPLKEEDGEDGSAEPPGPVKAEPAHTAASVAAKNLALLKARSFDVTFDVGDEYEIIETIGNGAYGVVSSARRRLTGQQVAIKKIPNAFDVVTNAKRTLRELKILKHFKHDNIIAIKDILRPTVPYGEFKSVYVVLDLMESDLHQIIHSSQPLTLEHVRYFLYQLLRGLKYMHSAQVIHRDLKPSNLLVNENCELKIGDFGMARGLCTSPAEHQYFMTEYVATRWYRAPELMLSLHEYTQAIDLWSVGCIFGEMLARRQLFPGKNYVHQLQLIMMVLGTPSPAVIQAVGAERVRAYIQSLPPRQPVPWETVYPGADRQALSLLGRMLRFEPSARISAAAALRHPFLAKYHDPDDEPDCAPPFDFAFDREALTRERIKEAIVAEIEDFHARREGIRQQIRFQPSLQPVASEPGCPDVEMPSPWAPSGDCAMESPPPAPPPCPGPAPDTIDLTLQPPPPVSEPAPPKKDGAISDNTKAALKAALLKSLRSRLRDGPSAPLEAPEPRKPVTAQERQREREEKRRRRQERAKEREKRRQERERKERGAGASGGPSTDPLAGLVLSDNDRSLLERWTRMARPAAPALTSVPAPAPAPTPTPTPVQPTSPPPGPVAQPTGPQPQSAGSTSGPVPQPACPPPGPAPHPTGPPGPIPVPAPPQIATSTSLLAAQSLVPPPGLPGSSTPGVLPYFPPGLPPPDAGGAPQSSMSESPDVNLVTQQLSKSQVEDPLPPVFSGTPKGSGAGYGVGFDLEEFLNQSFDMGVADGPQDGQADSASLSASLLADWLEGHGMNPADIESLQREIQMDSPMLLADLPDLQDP
inactive: [4] 0.095 | [13] 0.02 | [5] 0 | [7] 0.14 | IRAK-1-4 Inhibitor I -0.033 | [14] 0.008 | pinometostat 0.105
active: [8] 1.41

LRRCC1 (UniProt Q9C099)
UniProt Q9C099, sequence (Q9C099 whole entry, looked up): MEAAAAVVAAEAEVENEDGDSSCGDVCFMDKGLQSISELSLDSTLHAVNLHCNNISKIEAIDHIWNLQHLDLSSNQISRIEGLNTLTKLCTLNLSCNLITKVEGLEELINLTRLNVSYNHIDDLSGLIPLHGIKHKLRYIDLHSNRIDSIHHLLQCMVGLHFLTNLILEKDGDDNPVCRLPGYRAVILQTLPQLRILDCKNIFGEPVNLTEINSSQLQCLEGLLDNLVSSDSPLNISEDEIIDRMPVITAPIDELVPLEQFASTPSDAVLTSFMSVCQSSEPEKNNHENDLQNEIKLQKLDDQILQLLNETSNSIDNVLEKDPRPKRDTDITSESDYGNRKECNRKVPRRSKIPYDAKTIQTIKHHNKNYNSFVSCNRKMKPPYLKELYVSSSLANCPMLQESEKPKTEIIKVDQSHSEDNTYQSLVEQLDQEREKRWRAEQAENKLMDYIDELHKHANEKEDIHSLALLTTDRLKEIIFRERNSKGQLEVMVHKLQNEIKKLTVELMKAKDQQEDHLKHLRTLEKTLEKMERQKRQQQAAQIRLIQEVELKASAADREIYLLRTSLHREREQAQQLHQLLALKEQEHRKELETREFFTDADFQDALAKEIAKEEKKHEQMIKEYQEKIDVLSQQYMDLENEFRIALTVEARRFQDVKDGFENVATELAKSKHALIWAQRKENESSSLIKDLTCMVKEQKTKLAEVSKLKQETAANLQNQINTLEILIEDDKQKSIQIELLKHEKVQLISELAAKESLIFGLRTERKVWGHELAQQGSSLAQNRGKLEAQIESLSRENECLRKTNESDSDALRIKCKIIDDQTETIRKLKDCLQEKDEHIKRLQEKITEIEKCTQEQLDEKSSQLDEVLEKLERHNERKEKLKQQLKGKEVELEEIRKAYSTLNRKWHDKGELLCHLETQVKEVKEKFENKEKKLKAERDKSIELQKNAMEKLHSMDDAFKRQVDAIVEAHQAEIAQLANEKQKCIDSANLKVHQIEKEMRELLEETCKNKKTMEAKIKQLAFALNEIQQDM
active: [4] -0.671
inactive: [5] 0.088 | [6] 0.257 | [7] 0.123 | [1] 0.121 | [2] 0.101 | [8] 0.047 | ralimetinib 0.043 | [9] 0.237 | [3] 0.109

MCOLN3 (UniProt Q8TDD5)
UniProt Q8TDD5, sequence (Q8TDD5 whole entry, looked up): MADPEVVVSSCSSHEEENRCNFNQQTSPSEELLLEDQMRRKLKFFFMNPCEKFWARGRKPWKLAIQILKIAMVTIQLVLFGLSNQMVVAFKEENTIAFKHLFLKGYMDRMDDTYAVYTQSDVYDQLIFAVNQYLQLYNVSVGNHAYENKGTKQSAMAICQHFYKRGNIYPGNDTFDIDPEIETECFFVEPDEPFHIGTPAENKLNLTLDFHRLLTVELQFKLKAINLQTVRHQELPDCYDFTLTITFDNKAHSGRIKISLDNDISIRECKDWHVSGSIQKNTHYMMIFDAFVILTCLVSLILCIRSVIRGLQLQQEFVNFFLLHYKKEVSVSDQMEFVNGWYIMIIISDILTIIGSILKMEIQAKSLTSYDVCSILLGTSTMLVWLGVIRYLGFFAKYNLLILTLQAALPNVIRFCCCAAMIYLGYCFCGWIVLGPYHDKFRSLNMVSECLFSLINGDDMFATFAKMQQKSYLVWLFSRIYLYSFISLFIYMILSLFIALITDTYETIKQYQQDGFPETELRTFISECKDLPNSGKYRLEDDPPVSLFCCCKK
inactive: erlotinib 0.244 | [11] -0.016 | [10] 0.112 | [6] -0.049 | [1] 0.053 | [2] 0.107 | ibrutinib -0.17 | ralimetinib -0.057 | [12] 0.019 | [9] 0.029 | [15] 0.03 | [3] 0.08

MAP4K2 (UniProt Q12851)
UniProt Q12851, sequence (Q12851 whole entry, looked up): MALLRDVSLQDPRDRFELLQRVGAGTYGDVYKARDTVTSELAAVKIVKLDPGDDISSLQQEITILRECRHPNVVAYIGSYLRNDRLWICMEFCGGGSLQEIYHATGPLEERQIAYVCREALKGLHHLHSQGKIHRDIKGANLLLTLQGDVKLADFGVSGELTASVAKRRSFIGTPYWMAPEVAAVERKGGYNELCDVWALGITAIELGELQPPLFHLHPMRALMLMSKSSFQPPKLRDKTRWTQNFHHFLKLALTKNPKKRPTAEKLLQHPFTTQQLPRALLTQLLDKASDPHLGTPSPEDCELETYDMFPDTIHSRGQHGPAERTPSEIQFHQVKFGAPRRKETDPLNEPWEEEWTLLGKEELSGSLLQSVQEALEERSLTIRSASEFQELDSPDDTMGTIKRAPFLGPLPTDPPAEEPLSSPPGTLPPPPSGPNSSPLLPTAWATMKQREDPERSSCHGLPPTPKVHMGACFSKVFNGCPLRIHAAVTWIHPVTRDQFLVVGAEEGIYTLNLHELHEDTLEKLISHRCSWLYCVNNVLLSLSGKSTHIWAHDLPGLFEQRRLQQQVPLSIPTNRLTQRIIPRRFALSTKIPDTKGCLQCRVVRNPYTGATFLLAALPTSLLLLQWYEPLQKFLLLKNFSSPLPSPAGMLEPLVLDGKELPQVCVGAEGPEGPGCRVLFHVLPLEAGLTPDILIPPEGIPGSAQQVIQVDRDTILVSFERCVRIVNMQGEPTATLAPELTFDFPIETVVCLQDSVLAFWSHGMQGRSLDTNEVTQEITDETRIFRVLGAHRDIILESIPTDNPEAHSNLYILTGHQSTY
inactive: [10] -0.122 | [1] -0.413 | [2] -0.172 | IRAK-1-4 Inhibitor I 0.073 | ibrutinib -0.071 | pinometostat 0.113 | [15] 0.003 | [3] 0.021

ING5 (UniProt Q8WYH8)
UniProt Q8WYH8, sequence (Q8WYH8 whole entry, looked up): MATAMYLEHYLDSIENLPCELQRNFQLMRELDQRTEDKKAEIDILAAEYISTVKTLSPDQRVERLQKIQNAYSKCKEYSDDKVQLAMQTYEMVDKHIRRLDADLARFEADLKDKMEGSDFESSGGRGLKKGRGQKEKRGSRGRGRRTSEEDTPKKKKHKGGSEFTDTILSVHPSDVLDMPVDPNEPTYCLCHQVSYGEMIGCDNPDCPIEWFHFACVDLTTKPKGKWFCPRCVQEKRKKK
inactive: erlotinib 0.273 | [11] -0.119 | [1] 0.003 | [2] 0.286 | IRAK-1-4 Inhibitor I 0.101 | [12] -0.395 | pinometostat 0.097 | [3] 0.03

MAPK11 (UniProt Q15759)
UniProt Q15759, sequence (Q15759 whole entry, looked up): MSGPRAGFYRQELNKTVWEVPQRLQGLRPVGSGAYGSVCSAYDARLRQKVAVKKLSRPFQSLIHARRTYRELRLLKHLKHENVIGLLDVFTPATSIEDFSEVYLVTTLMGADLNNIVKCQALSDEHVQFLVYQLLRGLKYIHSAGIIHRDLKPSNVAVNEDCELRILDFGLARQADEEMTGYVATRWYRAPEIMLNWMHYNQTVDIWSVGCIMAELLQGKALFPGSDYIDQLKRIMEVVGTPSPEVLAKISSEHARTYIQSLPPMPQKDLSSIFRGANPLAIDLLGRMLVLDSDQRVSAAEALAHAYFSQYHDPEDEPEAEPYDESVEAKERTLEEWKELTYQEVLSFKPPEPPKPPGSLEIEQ
active: ralimetinib 1.47
inactive: erlotinib 0.169 | [11] -0.28 | [6] 0.744 | [1] -0.56 | [2] 0.309 | IRAK-1-4 Inhibitor I -0.22 | [12] -0.853 | [9] -0.091 | pinometostat -0.111 | [3] 0.103

LOX (UniProt P28300)
inactive: erlotinib -0.245 | [11] 0.315 | [10] 0.038 | ibrutinib 0.074 | [12] -0.218 | [15] 0.144

IGFBP6 (UniProt P24592)
UniProt P24592, sequence (P24592 whole entry, looked up): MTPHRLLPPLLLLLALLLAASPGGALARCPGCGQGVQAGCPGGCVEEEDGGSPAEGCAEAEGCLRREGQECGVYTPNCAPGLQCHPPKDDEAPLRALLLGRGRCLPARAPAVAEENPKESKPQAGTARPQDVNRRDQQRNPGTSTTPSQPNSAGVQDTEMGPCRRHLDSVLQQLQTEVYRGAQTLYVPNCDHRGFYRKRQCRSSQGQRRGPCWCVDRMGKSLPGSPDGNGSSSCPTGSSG
inactive: [4] -0.215 | [5] 0.057 | [6] 0.131 | [7] -0.19 | [8] -0.02 | ralimetinib -0.049 | [9] 0.097

MED25 isoform 3 (UniProt Q71SY5)
inactive: erlotinib -0.038 | [4] 0.026 | [11] 0.005 | [5] 0.048 | [10] -0.031 | [6] 0.062 | [7] 0.057 | [1] 0.057 | [2] 0.07 | IRAK-1-4 Inhibitor I -0.087 | ibrutinib 0.039 | [8] -0.086 | ralimetinib -0.099 | [12] 0.016 | [9] -0.061 | pinometostat 0.173 | [15] -0.03 | [3] 0.053

LSR isoform 3 (UniProt Q86X29)
inactive: [1] -0.169 | [2] 0.25 | [3] -0.106
